CBX7 AlphaScr – blocks human CBX7 binding to H3K27me3 peptide; AlphaScreen His6-CBX7 / biotin-H3K27me3 peptide binding; hits give low values; 1.1% of 66,000 active; normalised signal (fraction of DMSO) (test concentration not listed); in the data active = normalised signal below about 0.5
Target sequence (O95931 whole entry, looked up): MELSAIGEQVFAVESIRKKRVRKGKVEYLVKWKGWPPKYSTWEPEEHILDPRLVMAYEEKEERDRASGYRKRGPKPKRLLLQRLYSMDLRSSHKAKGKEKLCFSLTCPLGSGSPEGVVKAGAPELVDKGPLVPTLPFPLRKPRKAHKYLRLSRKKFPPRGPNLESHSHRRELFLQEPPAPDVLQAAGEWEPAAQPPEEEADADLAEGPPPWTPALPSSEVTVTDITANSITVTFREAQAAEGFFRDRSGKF
* marks the source's active call; other numbers are inactive results; ! = a repeat was not active. The sample as a whole holds a higher share of hits than the screen did.

SMILES | CBX7 AlphaScr
Cc1cccc(NC(=O)CSc2nccn2-c2ccc(Cl)cc2)c1C | 0.44*
COc1ccc(Cl)cc1C(=O)N(Cc1nc(-c2cccc(C)c2)no1)C(C)C | 0.78
O=C(Nc1ccc2oc(-c3ccc(F)cc3Cl)nc2c1)c1ccc(Cl)cc1Cl | 1
Cc1cccc(Nc2nc(-c3ccc(Cl)cc3)cs2)c1 | 0.76
CCn1c(C(=O)N2CCCC(C(=O)N3CCN(c4cccc(C)c4)C(C)C3)C2)cc2sccc21 (configuration not stated) | 0.6
Cc1ccc(C(=O)c2coc3cc(C)ccc3c2=O)cc1 | 1.2
CCc1cccc(NC2c3ccccc3C(=O)N2c2ccc(C)cn2)c1 (configuration not stated) | 1
Cc1cccc(-c2nnc(NC(=O)c3ccc(F)cc3)s2)c1 | 0.94
COc1ccccc1C(=O)Nc1c2c(nc3c1CCC3)CCCC2 | 0.95
COc1ccc(N(CCN2CCCCC2)S(=O)(=O)c2ccc(C)cc2)cc1 | 1
COc1ccc2c(c1)-c1nc(NC(=O)c3ccccc3OC)sc1CC2 | 1.2
CCn1c(COc2cccc3cccnc23)nnc1SCC(=O)OC | 0.98
c1ccc(Nc2c(-c3ccccn3)nc3ccccn23)cc1 | 0.24*
CCN1CCN(CCCNC(=O)C2CCCN(c3nn4c(=O)cc(C)nc4s3)C2)CC1 (configuration not stated) | 0.65
CCCCN(CC)S(=O)(=O)c1ccc(C(=O)Nc2nnc(CC)o2)cc1 | 0.079*
Cc1ccc(NC(=O)CCc2nnc3ccc(N4CCC(C(N)=O)CC4)nn23)cc1C | 0.97
CSc1cccc(Nc2cc(C(=O)NC3CCCC3)c3ccccc3n2)c1 | 1.2
CCCCN(CC)S(=O)(=O)c1ccc(C(=O)Nc2ccccc2-c2nc3ccccc3s2)cc1 | 1.1
O=C(CCN1Cc2ccccc2C1)Nc1c2c(nc3c1CCC3)CCCC2 | 0.95
Cc1ccc(NC(=O)C2c3ccccc3C(=O)N3CCc4ccccc4C23)nc1 (configuration not stated) | 0.3*
COc1cccc(-c2nc(-c3ccccc3)c(-c3cccs3)[nH]2)c1 | 0.95
O=C(Nc1nnc(-c2cccs2)o1)c1ccc(S(=O)(=O)N2CCOCC2)cc1 | 0.71
O=C(N1CCN(c2ncccn2)CC1)C1(S(=O)(=O)c2ccc(Cl)cc2)CC1 | 1.1
COc1cc(OC)cc(-c2nnc(NC(=O)c3ccc(S(=O)(=O)N4CCCCCC4)cc3)o2)c1 | 0.8
CCCCOc1ccc(-c2nc3ncccn3c2NC2CCCCC2)cc1 | 0.94
SMILES | CBX7 AlphaScr
Clc1ccc(-c2nc3ccccn3c2Nc2ccc3c(c2)OCCO3)cc1 | 0.61
COCCNC(=O)CSc1nc(-c2ccc(F)cc2)[nH]c1-c1ccc(OC)cc1 | 0.96
CC(=O)Nc1ccc(Oc2cc([N+](=O)[O-])cc3c2C(=O)Nc2ccccc2O3)cc1 | 0.66
OC1(c2ccc3c(c2)c2c4n3CCN(Cc3ccccc3)C4CCC2)CCCC1 (configuration not stated) | 0.37*
COc1cc(OC)cc(-c2nnc(NC(=O)c3ccc(S(=O)(=O)N4CC(C)OC(C)C4)cc3)o2)c1 (configuration not stated) | 0.91
COc1ccccc1-c1c(C)nn2c(NCc3ccc(C)cc3)cc(C)nc12 | 1
CCOC(=O)c1cc(CC)sc1NC(=O)c1ccccc1 | 1.5
CC(O)Cc1nsc(NC(=O)c2ccccc2F)n1 (configuration not stated) | 1.1
Cc1nc(C)c(-c2csc(Nc3ccc(N(C)C)cc3)n2)s1 | 0.054*
Cc1ccc2nc(-c3ccccn3)c(Nc3ccc4c(c3)OCCO4)n2c1 | 0.001*
CCc1cc(-c2oncc2-c2ccc(Br)cc2)c(O)cc1OC | 0.85
COc1ccc(-c2csc(Nc3ccc4c(c3)OCO4)n2)cc1Br | 0.33*!
CC(C)c1ccc(Nc2c(-c3ccccn3)nc3ccccn23)cc1 | 0.21*
O=C(NC1CCCCC1)c1cccc(NC2=NC3CS(=O)(=O)CC3S2)c1 (configuration not stated) | 1
CCC(C)NC(=O)C(Cc1ccccc1)NS(=O)(=O)c1ccc2c(c1)CCC(=O)N2 (configuration not stated) | 1.1
CCOc1ccc(NC(=O)c2cc3c(-c4cccc(OC)c4)nn(C)c3s2)cc1 | 0.89
O=C(CCc1nc(-c2ccccc2F)no1)NC1CCN(Cc2ccccc2)CC1 | 0.9
CC1CC(C)CN(CCCNC(=O)C2CC(=O)N(C3CCCCC3)C2)C1 (configuration not stated) | 1
COc1ccc(C)cc1S(=O)(=O)NCCc1c(C)[nH]c2ccc(F)cc12 | 1
Nc1nonc1-c1noc(COc2cccc(Br)c2)n1 | 1.1
COc1cc(NC(=O)c2ccc(CNc3c(N4CCCCC4)c(=O)c3=O)cc2)cc(OC)c1 | 0.9
Cc1c(C(=O)N(Cc2ccccc2)C(C)C)oc2ccc(S(=O)(=O)N3CC(C)CC(C)C3)cc12 (configuration not stated) | 0.87
CCCCOc1ccc(N2C(=O)CC(N3CCC(C(=O)O)CC3)C2=O)cc1 (configuration not stated) | 0.98
Cc1ccc(S(=O)(=O)c2nc(-c3cccs3)oc2SCC(=O)NCC2CCCO2)cc1 (configuration not stated) | 0.96
CCC1=Nc2cc(C(=O)NCCc3ccc(OC)c(OC)c3)ccc2Sc2ccccc21 | 0.9

Bioassay records: PubChem, Bradner/Qi Labs at DFCI
